The values that follow come from ChEMBL document CHEMBL4513154, “CO-ADD screening of Jain University (India) compounds”.

Measured potencies and affinities stand elsewhere.

As a reminder, the Inhibition is the drop in the measured response relative to a control, in per cent.

This assay has as its system Cryptococcus neoformans. The conditions noted are these: Concentration 32 ug.mL-1; ASSAY_TEST Inhibition of Fungal Growth; detection method Resazurin; Absorption (OD600-OD570); plate type 384well; NBS; CORNING #3640.
Regarding `CC(C)c1ccc(Cn2c(-c3cscn3)nc3c(Cl)cccc32)cc1`, the Inhibition was -5.86%.

Consider `Cn1c(-c2cscn2)nc2cc(Cl)ccc21`, for which the Inhibition is reported as -39.47%.

Take `N#Cc1ccc(Cn2c(-c3cscn3)nc3c(Cl)cccc32)cc1`: the Inhibition is -42.41%.

For the compound `O=[N+]([O-])c1ccc(Cn2c(-c3cscn3)nc3ccccc32)cc1`, the Inhibition is -41.75%. Regarding `CCc1ccc(Nc2nc(N)c(-c3nc4ccccc4c(=O)n3-c3ccc(CC)cc3)s2)cc1`, the Inhibition is on record as -48.5%. Consider `CCc1ccc(Nc2nc(N)c(-c3nc4ccccc4c(=O)n3-c3ccccc3)s2)cc1`, for which the Inhibition was -53.41%.

In the case of `N#Cc1ccccc1-c1ccc(Cn2c(-c3cscn3)nc3c(Cl)cccc32)cc1`, the Inhibition is listed as -8.16%. For `CCc1ccc(-n2c(-c3sc(Nc4ccccc4)nc3N)nc3ccccc3c2=O)cc1`, the Inhibition was -54.61%.

On to `Nc1nc(Nc2ccccc2)sc1-c1nc2ccccc2c(=O)n1-c1ccccc1`, for which the Inhibition is -28.85%. Turning to `Nc1nc(Nc2ccccc2)sc1-c1nc2ccccc2c(=O)n1-c1ccc(Cl)cc1`, the Inhibition is -43.66%.
